The values below come from PubChem BioAssay.

A number with no mark means an inactive call. For part of these data: Potency and affinity values are given separately. Some of the results follow. The source made the active and inactive calls.

Assay [1] deals with Inward rectifier potassium channel 2 (Mus musculus) (UniProt P35561). Kind of assay: mouse Kir2.1 channel blockers, retest, confirmation, cell-based, FluxOR thallium flux, duplicate (AID 2032;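 active = Primary-screen hit whose thallium flux fell at least 3 control SD below untreated wells in both duplicates, with normal baseline fluorescence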). The conditions noted are these: Kir2.1-expressing cells, FluxOR thallium flux fluorescence, at 10 µM; hits give low values.
Sequence of Inward rectifier potassium channel 2 (Mus musculus) (P35561 whole entry, looked up): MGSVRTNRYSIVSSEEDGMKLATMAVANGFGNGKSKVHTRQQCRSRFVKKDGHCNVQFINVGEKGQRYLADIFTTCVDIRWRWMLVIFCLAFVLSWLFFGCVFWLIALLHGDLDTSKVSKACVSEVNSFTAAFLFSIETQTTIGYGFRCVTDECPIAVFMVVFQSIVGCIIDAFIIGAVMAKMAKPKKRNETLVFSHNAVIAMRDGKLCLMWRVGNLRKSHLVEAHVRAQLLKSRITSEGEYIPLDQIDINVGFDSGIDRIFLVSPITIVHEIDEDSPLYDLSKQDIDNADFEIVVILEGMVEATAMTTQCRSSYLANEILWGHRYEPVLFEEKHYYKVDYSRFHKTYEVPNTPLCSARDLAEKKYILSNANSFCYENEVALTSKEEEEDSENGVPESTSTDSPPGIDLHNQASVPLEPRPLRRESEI
Assay [2] can be described thus: nonspecific thallium flux effects in parental HEK293 cells, confirmation, counter-screen for Kir2.1 inhibitor project, cell-based, FluxOR thallium flux, duplicate, single concentration (AID 2105;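 active = dye signal at least 3 control SD above or below untreated wells in both duplicates, raw fluorescence within 3, either direction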). Particulars: FluxOR thallium flux fluorescence, at 10 µM; 0% = unstimulated blank wells.
The target in assay [3] is Voltage-gated inwardly rectifying potassium channel KCNH2 (Homo sapiens) (UniProt Q12809). Kind of assay: hERG channel inhibition, counter-screen for Kir2.1 inhibitor project, cell-based, thallium flux (AID 2236).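 Also: host cells are CHO cells stably expressing hERG.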 Particulars: hERG-expressing cells, at 10 µM; hits give high values.
Sequence of Voltage-gated inwardly rectifying potassium channel KCNH2 (Homo sapiens) (Q12809 whole entry, looked up): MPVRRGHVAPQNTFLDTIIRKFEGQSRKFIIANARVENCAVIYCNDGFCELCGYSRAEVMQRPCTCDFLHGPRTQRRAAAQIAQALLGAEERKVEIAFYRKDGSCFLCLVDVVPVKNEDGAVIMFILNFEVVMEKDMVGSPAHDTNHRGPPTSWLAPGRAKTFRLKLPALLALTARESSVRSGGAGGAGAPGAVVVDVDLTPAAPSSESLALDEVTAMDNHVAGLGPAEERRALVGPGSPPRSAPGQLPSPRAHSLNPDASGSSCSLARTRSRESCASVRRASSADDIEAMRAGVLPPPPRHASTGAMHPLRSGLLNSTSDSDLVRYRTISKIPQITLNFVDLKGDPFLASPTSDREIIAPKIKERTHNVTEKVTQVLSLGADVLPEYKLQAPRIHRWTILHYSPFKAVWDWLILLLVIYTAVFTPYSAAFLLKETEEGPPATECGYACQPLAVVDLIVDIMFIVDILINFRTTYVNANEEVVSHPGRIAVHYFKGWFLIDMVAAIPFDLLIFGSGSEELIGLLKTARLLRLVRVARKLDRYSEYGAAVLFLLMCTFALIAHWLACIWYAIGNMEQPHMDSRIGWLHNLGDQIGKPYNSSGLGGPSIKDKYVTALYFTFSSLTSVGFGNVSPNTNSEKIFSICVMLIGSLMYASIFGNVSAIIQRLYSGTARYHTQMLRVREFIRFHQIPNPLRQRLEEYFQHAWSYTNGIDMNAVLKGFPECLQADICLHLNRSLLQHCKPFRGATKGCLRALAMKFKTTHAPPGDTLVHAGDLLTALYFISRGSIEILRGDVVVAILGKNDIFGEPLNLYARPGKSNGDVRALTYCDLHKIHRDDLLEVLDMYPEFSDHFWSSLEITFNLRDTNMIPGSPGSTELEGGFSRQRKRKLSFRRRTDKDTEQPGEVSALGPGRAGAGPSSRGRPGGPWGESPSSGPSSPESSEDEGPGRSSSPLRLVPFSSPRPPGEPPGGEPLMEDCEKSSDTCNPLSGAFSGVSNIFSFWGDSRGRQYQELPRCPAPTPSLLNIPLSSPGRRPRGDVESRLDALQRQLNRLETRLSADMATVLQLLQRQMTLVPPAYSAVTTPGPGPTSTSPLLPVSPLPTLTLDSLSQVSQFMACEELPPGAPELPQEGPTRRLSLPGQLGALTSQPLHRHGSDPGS
For assay [4], the target named is Potassium channel subfamily K member 9 (Homo sapiens) (UniProt Q9NPC2). In words: KCNK9 channel inhibition, selectivity assay for Kir2.1 inhibitor project, cell-based (AID 2329). Particulars: KCNK9-expressing cells, ion flux inhibition, at 10 µM; hits give high values.
Assay [5] concerns the target Inward rectifier potassium channel 2 (Mus musculus) (UniProt P35561). In words: mouse Kir2.1 channel blockers, Kir2.1 inhibitor project, cell-based, secondary, automated electrophysiology (AID 463252). The conditions noted are these: Kir2.1 cells, automated patch-clamp current inhibition, at 25 µM; hits give high values.
Assay [6] can be described thus: nonspecific thallium flux increase in parental CHO-K1, confirmation, counter-screen for KCNQ2 potentiator project, cell-based, FluxOR thallium flux, duplicate (AID 2282;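 active = signal rise of at least 3 SD above the untreated control mean, in both duplicate wells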;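 also: counter screen of KCNQ2 potentiator hits so any rise reflects channel-independent effects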). Particulars: parental CHO-K1 cells, FluxOR thallium flux fluorescence; at 10 µM; hits give high values; zero = vehicle mean+3SD, 100% = vehicle-minus-blank window.
The target of assay [7] is Potassium voltage-gated channel subfamily KQT member 1 (Homo sapiens) (UniProt P51787). Kind of assay: human KCNQ1 channel potentiation off-target, confirmation, selectivity assay for KCNQ2 potentiator project, cell-based, CHO, FluxOR thallium flux (AID 2283;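 active = fluorescence ratio rise of at least 3 SD of vehicle wells above their mean, in both replicate wells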;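 also: 0% = vehicle mean plus 3 SD and 100% = vehicle minus unstimulated blank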). Particulars: CHO KCNQ1 stable, FluxOR thallium flux fluorescence; at 10 µM; hits give high values; beyond 3SD, as % of vehicle-control signal.
Sequence of Potassium voltage-gated channel subfamily KQT member 1 (Homo sapiens) (P51787 whole entry, looked up): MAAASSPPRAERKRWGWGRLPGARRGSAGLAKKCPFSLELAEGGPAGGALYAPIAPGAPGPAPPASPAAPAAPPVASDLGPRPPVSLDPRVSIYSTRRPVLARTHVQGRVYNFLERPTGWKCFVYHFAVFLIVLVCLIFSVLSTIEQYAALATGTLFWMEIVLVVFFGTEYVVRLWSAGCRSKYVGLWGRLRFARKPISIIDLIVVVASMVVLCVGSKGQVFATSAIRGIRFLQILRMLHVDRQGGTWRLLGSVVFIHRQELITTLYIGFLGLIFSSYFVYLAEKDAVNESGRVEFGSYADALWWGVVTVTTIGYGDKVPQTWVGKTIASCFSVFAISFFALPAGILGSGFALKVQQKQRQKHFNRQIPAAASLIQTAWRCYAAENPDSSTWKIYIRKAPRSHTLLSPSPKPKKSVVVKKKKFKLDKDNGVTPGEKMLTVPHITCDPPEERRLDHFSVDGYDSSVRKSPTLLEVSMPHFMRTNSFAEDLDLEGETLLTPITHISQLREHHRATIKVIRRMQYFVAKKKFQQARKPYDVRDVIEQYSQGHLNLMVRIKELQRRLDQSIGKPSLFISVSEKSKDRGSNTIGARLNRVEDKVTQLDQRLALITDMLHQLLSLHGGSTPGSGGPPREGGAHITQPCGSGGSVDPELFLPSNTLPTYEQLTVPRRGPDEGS

For assay [8], the target named is Potassium voltage-gated channel subfamily KQT member 2 (Rattus norvegicus) (UniProt O88943). In words: rat KCNQ2 channel potentiators, confirmation, cell-based, CHO, FluxOR thallium flux, duplicate (AID 2287;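 active = fluorescence ratio rising 3 SD or more over the vehicle control mean in both replicates, plus primary screen hit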;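 also: peak minus minimum thallium fluorescence divided by baseline after K/Tl stimulus; 0% = vehicle mean plus 3 SD and 100% = vehicle minus unstimulated blank difference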). The conditions noted are these: CHO-KCNQ2 cells, FluxOR thallium flux fluorescence; at 10 µM; hits give high values.
Assay [9] has as its target Inward rectifier potassium channel 2 (Mus musculus) (UniProt P35561). In words: PubChem AID 2345.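 Also: 0% = vehicle mean plus 3 SD and 100% = vehicle minus no-stimulus blank window.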 The conditions noted are these: HEK293 Kir2.1, FluxOR thallium flux fluorescence; at 10 µM; hits give high values.
The target in assay [10] is Potassium voltage-gated channel subfamily KQT member 2 (Rattus norvegicus) (UniProt O88943). Kind of assay: potentiators of retigabine-insensitive KCNQ2 W236L, mechanism study for KCNQ2 potentiator project, cell-based, rat KCNQ2 W236L, CHO, automated patch clamp (AID 2558;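 active = current increase at least 3 SD of the untreated controls above them in both duplicate recordings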). The conditions noted are these: at 25 µM; outcome: automated patch clamp current.
In assay [11] the test system is TRPC4 beta (transient receptor potential cation channel C4), mouse. Kind of assay: activators of mouse TRPC4 channel, confirmation, cell-based, Fluo4 calcium, HEK293 TRPC4beta/mu-opioid, duplicates, 10 µM (AID 2426;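 active = fluorescence ratio normalized to control raised more than 50% in primary screen plus both repeat runs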). The conditions noted are these: Fluo4 calcium fluorescence, at 10 µM; hits give high values.
The test system of assay [12] is transient receptor potential cation channel C4 beta (TRPC4), mouse. In words: activators of mouse TRPC4 channel, confirmation, cell-based, second round, Fluo4, HEK293 TRPC4beta/mu-opioid, 1 µM (AID 2461;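 active = primary screen active and over 50% activation in each of two duplicate runs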). The conditions noted are these: Fluo4 calcium fluorescence, at 1 µM; hits give high values.
In assay [13] the test system is TRPC4 (transient receptor potential cation channel C4 beta), mouse. Kind of assay: positive allosteric modulators of mouse TRPC4, confirmation, cell-based, second round, Fluo-4, HEK293 TRPC4beta/mu-opioid, 1 µM (AID 2554;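 active = primary screen hit whose fluorescence ratio, in both repeats, exceeds the weak agonist control mean by 3 SD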). The conditions noted are these: DAMGO EC20, Fluo-4 calcium flux, at 1 µM; hits give high values.
Assay [14] concerns TRPC4 beta (transient receptor potential cation channel C4), mouse. In words: positive allosteric modulators of mouse TRPC4, confirmation, cell-based, Fluo-4, HEK293 TRPC4beta/mu-opioid (AID 2555;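 active = primary screen hit whose calcium fluorescence ratio, in both repeats, exceeds the weak agonist control mean by 3 SD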). The conditions noted are these: DAMGO EC20, Fluo-4 calcium flux, at 10 µM; hits give high values.
For assay [15], the target named is Short transient receptor potential channel 4 (Mus musculus) (UniProt Q9QUQ5). Kind of assay: inhibitors of mouse TRPC4 channel, confirmation, cell-based, Fluo4, HEK293 TRPC4beta/mu-opioid (AID 2636;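 active = calcium signal cut by more than 3 SD below the full-agonist control yet still positive, in both repeats and the earlier primary screen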). Particulars: DAMGO, Fluo4 calcium flux, at 10 µM; hits give high values.
Sequence of Short transient receptor potential channel 4 (Mus musculus) (Q9QUQ5 whole entry, looked up): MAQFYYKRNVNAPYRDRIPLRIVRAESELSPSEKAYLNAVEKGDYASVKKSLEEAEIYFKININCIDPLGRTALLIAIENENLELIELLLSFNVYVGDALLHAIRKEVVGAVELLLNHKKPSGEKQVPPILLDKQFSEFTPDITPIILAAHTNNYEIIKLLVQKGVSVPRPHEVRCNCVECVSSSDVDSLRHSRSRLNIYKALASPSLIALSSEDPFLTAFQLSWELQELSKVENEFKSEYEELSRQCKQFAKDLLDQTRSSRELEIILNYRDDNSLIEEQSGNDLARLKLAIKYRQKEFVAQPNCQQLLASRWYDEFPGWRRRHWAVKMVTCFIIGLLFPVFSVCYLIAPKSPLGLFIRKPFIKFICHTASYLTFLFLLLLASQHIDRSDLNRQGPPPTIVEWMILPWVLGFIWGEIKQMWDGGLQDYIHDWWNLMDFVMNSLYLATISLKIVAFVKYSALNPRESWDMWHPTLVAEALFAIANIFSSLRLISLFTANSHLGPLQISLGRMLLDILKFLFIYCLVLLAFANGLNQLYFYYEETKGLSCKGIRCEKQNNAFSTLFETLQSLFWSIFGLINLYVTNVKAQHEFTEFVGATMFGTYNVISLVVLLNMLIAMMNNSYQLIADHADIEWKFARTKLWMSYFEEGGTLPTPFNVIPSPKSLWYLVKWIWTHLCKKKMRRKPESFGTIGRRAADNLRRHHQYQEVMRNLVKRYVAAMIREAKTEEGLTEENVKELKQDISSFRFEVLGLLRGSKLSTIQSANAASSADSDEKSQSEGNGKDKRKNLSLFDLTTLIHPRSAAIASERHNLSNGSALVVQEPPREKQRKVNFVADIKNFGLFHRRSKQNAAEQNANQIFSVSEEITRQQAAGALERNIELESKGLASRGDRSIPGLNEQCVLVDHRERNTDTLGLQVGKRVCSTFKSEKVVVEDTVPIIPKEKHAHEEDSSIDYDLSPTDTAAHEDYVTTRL
The target is the same in assay [16]. In words: inhibitors of mouse TRPC4 channel, confirmation, cell-based, second round, Fluo4, HEK293 TRPC4beta/mu-opioid, 1 µM (AID 2637;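 active = calcium signal ratio cut to more than 3 SD under the fully stimulated control mean yet still positive, in both repeats and the primary screen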;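 also: percent of integrated ratio relative to wells lacking test compound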). The conditions noted are these: Fluo4 calcium flux, DAMGO, at 1 µM; hits give high values.
The target is the same in assay [17]. Kind of assay: mouse TRPC4 channel activators, dose response, cell-based, HEK293 TRPC4/mu-opioid, Fluo-4 calcium (AID 434937;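 active = primary screen activator hit with a dose response curve and TRPC4 channel activation at any tested dose; inactive = no activation, no dose response, or not a primary hit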).
The target is the same in assay [18]. Kind of assay: TRPC4 positive allosteric modulators, dose response, cell-based, HEK293 TRPC4/mu-opioid, Fluo-4 calcium, EC20 DAMGO (AID 434941;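 active = earlier screen potentiator hit that boosts the TRPC4 ion channel at some dose, with a dose response; inactive = no potentiation, no dose response, or not a prior hit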;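 also: calcium entry triggered by an EC20 dose of DAMGO at the co-expressed mu-opioid receptor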).
The target of assay [19] is Short transient receptor potential channel 6 (Mus musculus) (UniProt Q61143). Kind of assay: inhibition of mouse TRPC6 channel, confirmation, selectivity assay for TRPC4 inhibitor project, cell-based, HEK293, membrane potential dye, duplicate (AID 434948;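 active = active in primary screen and both duplicates, each dropping signal beyond three positive-control SD with fluorescence still positive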). Particulars: HEK293 TRPC6, membrane potential dye fluorescence, at 10 µM, stimulated with maximal-effect acetylcholine; hits give high values.
Sequence of Short transient receptor potential channel 6 (Mus musculus) (Q61143 whole entry, looked up): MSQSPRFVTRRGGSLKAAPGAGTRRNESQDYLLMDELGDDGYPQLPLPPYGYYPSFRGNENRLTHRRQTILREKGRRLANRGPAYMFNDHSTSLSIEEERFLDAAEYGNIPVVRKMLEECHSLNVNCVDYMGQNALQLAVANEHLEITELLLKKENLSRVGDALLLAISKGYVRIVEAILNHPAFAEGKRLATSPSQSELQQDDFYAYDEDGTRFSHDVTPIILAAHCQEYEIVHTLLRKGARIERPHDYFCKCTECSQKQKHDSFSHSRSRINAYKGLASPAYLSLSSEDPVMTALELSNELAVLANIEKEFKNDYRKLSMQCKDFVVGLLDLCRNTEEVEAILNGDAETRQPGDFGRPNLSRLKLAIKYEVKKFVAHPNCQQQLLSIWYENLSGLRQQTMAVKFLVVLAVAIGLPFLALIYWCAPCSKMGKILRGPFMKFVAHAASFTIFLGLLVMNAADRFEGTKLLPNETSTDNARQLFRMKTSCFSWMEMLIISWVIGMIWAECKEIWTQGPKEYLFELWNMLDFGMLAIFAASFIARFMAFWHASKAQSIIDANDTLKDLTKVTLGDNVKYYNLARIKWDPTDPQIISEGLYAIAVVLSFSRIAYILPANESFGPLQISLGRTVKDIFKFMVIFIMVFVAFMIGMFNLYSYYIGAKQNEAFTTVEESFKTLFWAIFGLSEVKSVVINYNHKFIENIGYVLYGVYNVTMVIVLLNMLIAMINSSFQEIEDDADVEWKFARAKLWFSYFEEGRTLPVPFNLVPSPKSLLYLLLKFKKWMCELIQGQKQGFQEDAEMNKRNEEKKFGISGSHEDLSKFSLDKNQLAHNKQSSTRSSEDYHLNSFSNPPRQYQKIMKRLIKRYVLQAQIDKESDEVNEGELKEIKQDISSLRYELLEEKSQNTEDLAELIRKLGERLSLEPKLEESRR

The target is the same in assay [20]. In words: activation of mouse TRPC6 channel, confirmation, selectivity assay for TRPC4 activator project, cell-based, HEK293, membrane potential dye, duplicate (AID 434950;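 active = membrane potential signal rise above negative control mean plus 3 SD in both duplicates, also active in the earlier TRPC4 screen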). The conditions noted are these: HEK293 TRPC6, membrane potential fluorescence, at 10 µM; hits give high values.
Assay [21] shares this target. Kind of assay: TRPC6 potentiation by TRPC4 potentiator hits, confirmation, selectivity assay for TRPC4 potentiator project, HEK293 cells, membrane potential dye, duplicate (AID 434952;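 active = compound raising the membrane signal above positive-control mean plus 3 SD in both repeats, and a primary screen hit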). The conditions noted are these: HEK293 TRPC6, membrane potential dye fluorescence, at 10 µM, maximal acetylcholine added after compound; hits give high values.
The target of assay [22] is Short transient receptor potential channel 4 (Mus musculus) (UniProt Q9QUQ5). Kind of assay: calcium flux activators in TRPC4/5HT1a cells, counter-screen for TRPC4 activator project, cell-based, second counter screen, HEK293 TRPC4/5HT1a, Fluo-4 (AID 434977;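 active = calcium signal rise above buffer-control mean plus 5 SD in both duplicates, and also a hit in the primary screen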). Particulars: Fluo-4 calcium flux, at 10 µM; hits give high values.
Assay [23] is described as follows: calcium flux inhibitors in TRPC4/5HT1a cells, confirmation, counter-screen for TRPC4 inhibitor project, cell-based, second counter screen, HEK293 TRPC4/5HT1a, Fluo-4 (AID 434978;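 active = primary screen active whose calcium signal fell more than 3 SD beyond the full-serotonin control mean in both duplicate plates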). The conditions noted are these: Fluo-4 calcium flux, at 10 µM, serotonin added to trigger calcium flux; hits give high values.
Assay [24] has as its system TRPC4 (mouse), co-expressed with 5HT1a in HEK293. In words: calcium flux potentiators in TRPC4/5HT1a cells, confirmation, counter-screen for TRPC4 potentiator project, cell-based, second counter screen, HEK293 TRPC4/5HT1a, Fluo-4 (AID 434979;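 active = signal rise over 3 SD above mean of control wells given weak agonist, in both repeats and first screen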). Particulars: Fluo-4 calcium flux, at 10 µM, serotonin added at its EC20 dose; hits give high values.
The nature of assay [25]: calcium flux activation in mu-opioid HEK293 cells, confirmation, counter-screen for TRPC4 activator project, cell-based, HEK293 mu-opioid receptor line (AID 449723;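 active = hit in primary screen, with calcium signal over 5 SD above buffer well mean in both duplicates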;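 also: counter screen cells carry the mu-opioid receptor alone and lack TRPC4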). Particulars: Fluo-4 calcium fluorescence, at 10 µM; hits give high values.
Assay [26] is described as follows: calcium flux enhancement in mu-opioid HEK293 cells, confirmation, counter-screen for TRPC4 allosteric potentiator project, cell-based, HEK293 mu-opioid receptor line (AID 449724;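 active = calcium signal rise more than 3 SD above the low-dose agonist control mean, in both duplicate plates and the primary screen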;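 also: HEK293 cells carrying mu-opioid receptor only with no TRPC4 channel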). The conditions noted are these: Fluo-4 calcium flux, at 10 µM, compound added before EC20 DAMGO stimulus; hits give high values.

In the case of `CN1CCN(CCCCOc2ccccc2-c2ccccc2)CC1`, the Tl flux remaining, % of negative control (hits give low values) in assay [1] was 48.5% (active). For the same compound, the result in assay [2], in assay [3] and in assay [4] was inactive. Besides, the inhibition in assay [5] is 27.4% (active).
As to `O=C(Nc1cccc(-c2cscn2)c1)C1CCN(Cc2ccsc2)CC1`, the Tl flux remaining, % of negative control (hits give low values) in [1] is 44% (active). The result in [2] and in assay [4] was inactive. Besides, the figures for the inhibition in [3] and in assay [5] were 51% (active) and 7.1% (active), respectively.
In the case of `C/C=C(/C)C(=O)OC1Cc2c(ccc3ccc(=O)oc23)OC1(C)C` (stereo not given), the Tl flux remaining, % of negative control (hits give low values) in assay [1] was 63% (active). For the same compound, the result in [2], in assay [3], in assay [4] and in [5] was inactive.
Turning to `Cc1ccc(-n2nc3c(c2NC(=O)CCC2CCCCC2)CS(=O)C3)cc1` (stereo not given), the result in assay [1], in assay [2] and in assay [10] was inactive. Further, the activity increase over 3SD of controls in assay [6] is 7.4% (active). Moreover, the activation over 3SD threshold in assay [7] was 30.1% (active). In addition, in assay [8], the potentiation, less the hit threshold was 27.6% (active). For the same compound, in assay [9], the activity over 3SD threshold is -35.2%.
In the case of `C=CCc1cc(S(=O)(=O)c2ccc(O)c(CC=C)c2)ccc1O`, the Tl flux remaining, % of negative control (hits give low values) in [1] was 40.5% (active). Also, the outcome in assay [2], in assay [3] and in [5] was inactive. Further, the inhibition in assay [4] is 79% (active).
Regarding `O=C(CCCN1CCc2[nH]c3ccc(F)cc3c2C1)c1ccc(F)cc1`, in assay [1], the Tl flux remaining, % of negative control (hits give low values) is 46% (active). Moreover, the outcome in assay [2] and in assay [4] was inactive. Moreover, the values for the inhibition in [3] and in assay [5] were 69% (active) and 5.5% (active), respectively.
Regarding `COc1ccc(NC(=O)/C(Cl)=C(/Cl)S(=O)Cc2ccc(C)cc2)cn1` (stereo not given), the result in assay [1], in assay [2] and in [10] was inactive. The activity increase over 3SD of controls in assay [6] was -1.5%. In [7], the activation over 3SD threshold is -20.5%. Further, in assay [8], the potentiation, less the hit threshold was 0.8% (active). Also, the activity over 3SD threshold in [9] is -44.7%.
Take `O=C(/C=C/Sc1ncn[nH]1)c1ccc(Cl)cc1`: the compound was classed as inactive in assay [1] and in assay [2]. Also, the activity increase over 3SD of controls in [6] was -4%. Further, the activation over 3SD threshold in assay [7] was 0.3% (active). Moreover, the potentiation, less the hit threshold in [8] is -17.8%. In addition, in assay [9], the activity over 3SD threshold is -56.5%.
With `CCCn1c(C2CCCN2c2nc(-c3ccc(C)cc3)cs2)nc2cc(Cl)c(N3CCCCC3)cc21` (stereo not given), the result in [1] and in assay [2] was inactive. For the same compound, the activity increase over 3SD of controls in assay [6] is 12.5% (active). Further, the activation over 3SD threshold in [7] is -30.1%. The potentiation, less the hit threshold in [8] is -9.8%. In assay [9], the activity over 3SD threshold was -27.9%.
On to `Clc1ccc(-c2cc(C3CCNCC3)[nH]n2)c(Cl)c1`, for which, in [1], the Tl flux remaining, % of negative control (hits give low values) is 22.5% (active). Besides, the result in assay [2] was inactive.
Turning to `CC1(C)NC(=O)N(CCCCSc2ccc(Cl)cc2)C1=O`, the Tl flux remaining, % of negative control (hits give low values) in assay [1] is 46% (active). In addition, the outcome in assay [2], in assay [3] and in [4] was inactive. Besides, the inhibition in [5] was 40.8% (active).
As for `COc1ccc(C(CCNCc2ccccc2F)c2ccc(F)cc2)cc1` (stereo not given), the Tl flux remaining, % of negative control (hits give low values) in assay [1] is 39.5% (active). The outcome in assay [2] was inactive.
`CCCc1cc(=O)[nH]c(SCC(=O)c2cc(C)n(CCC)c2C)n1`: in assay [1], the Tl flux remaining, % of negative control (hits give low values) was 60% (active). In addition, the outcome in [2], in [3] and in assay [4] was inactive. In [5], the inhibition was 30.9% (active).
Turning to `CCC(=O)OCc1c(C(F)(F)F)nn(C)c1Oc1cccc(C(F)(F)F)c1`, the outcome in assay [1] and in assay [2] was inactive.
Take `Cc1ccc(C(=O)Nc2nnc(C3=COCCO3)o2)cc1C`: the call in [1], in [2], in assay [11], in assay [12], in assay [13] and in assay [14] was inactive. Moreover, the outcome in assay [10], in assay [17], in assay [18], in [19], in assay [20] and in [21] was inactive. In addition, the result in assay [22], in [24], in [25] and in assay [26] was inactive. In addition, in assay [6], the activity increase over 3SD of controls is 50.1% (active). In assay [7], the activation over 3SD threshold was -7.9%. Besides, in [8], the potentiation, less the hit threshold is 4.5% (active). Moreover, the activity over 3SD threshold in assay [9] is -30.3%. The figures for the inhibition in assay [15], in assay [16] and in assay [23] were 66% (active), 44% (active) and 42.2% (active), respectively.
